Where “and” joins values, the source holds several entries; their conditions need not be identical. Equal values may be shown once. This is part of a sample that, as a whole, favours compounds with a hit. Of some 83,000 tested, about 20% had one in any assay.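 Assay: single dose, 48 h. Readout: percent growth (0 = no net growth; negative = cell death). Active: <10.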 A number with no mark means an inactive call. Calls of active or inactive are those of the source.

This experiment has as its system NCI-H522 lung. Briefly: NCI-60 one-dose screen, 48 h (100 = growth as untreated, 0 = no growth, -100 = all killed). Conditions: 10 µM unless noted.
As to `O=C1/C(=C/c2ccc(-c3cccc(C(F)(F)F)c3)o2)SC(=S)N1CCc1ccc(O)cc1`, the growth is 4% (active).
Turning to `O=C(CCN1CCOCC1)Nc1cccc(-n2cc(-c3ccncc3)c(-c3ccc(Cl)c(O)c3)n2)c1`, the growth was 5.83% (active).
The figure for `O=C(Nc1ccc(Cl)c(Cl)c1)Nc1ccc(Cl)c(Cl)c1` is -83.9% (active) and 6.21% (active); for `CCn1cc(C(=O)NN=C2CCCC2)c(=O)c2ccc(C)nc21` it is 88.8%; for `CCOc1ccccc1NC(=O)c1cc2ccccc2cc1O` it is 12.9%.
Next, `O=C(c1ccc(Nc2nccc(NCCCNc3ccnc4cc(Cl)ccc34)n2)cc1)N1CCCCC1`: 38.2%.
Next, `Cc1ccc(-c2nc3nc(-c4ccc(Br)cc4)nc(N4CCCNCC4)c3o2)cc1`: 72.6%.
Turning to `S=c1nc(CS)[nH]c2ccccc12`, the growth was 95.6%.
The figure for `Cc1ccc2c(c1)C(C)Cc1c(ncnc1-n1cnc3cc(C)ccc31)N2C` (stereo not given) is -30% (active); for `Clc1ccc(/C=N\N2CCCCCC2)cc1` it is 123% and 83.6%; for `CC(=O)OC[C@]12CCC(C)(C)C=C1[C@H]1CC[C@@H]3[C@@]4(C)CCCNC(C)(C)[C@@H]4CC[C@@]3(C)[C@]1(C)CC2` it is 39.4%.
Turning to `Cc1[nH]c(C(=O)Nc2nc3ccc(NC(=O)CCN)cc3s2)c(Cl)c1Cl`, the growth is 85.5%.
For `COc1ccc(C(=O)c2ccc(OC)c(OC)c2OC)cc1`, the growth is 11.2% and 12.1%.
With `COc1cc(NC2CCCCC2O)c2nc(-c3ccc(Cl)cc3)ccc2c1` (stereo not given), the growth is 65.7% and 89.5%.
Next, `CN1CCCc2cc(/C=C3\SC(=S)N(C(Cc4ccc(O)cc4)C(=O)O)C3=O)ccc21` (stereo not given): 91.5%; `Cc1cc(N2CCN(CC(=O)Nc3ccc4c(ccn4Cc4ccccc4)c3)CC2)nc(N2CCCCCC2)n1`: 62.4%; `CCCCC1COc2cccc3c2N1C=C/C3=C\C(=O)N(C)c1cccc(Cl)c1` (stereo not given): 90.1%.
The figure for `O=C(NNc1ccccc1)C1CCCN1` (stereo not given) is 52.2%; for `O=C1C=C(Nc2ccccc2)c2ncccc2C1=O` it is -75.3% (active).
Next, `Nc1nc(CSc2n[nH]c(N)n2)nc(Nc2ccccc2)n1`: 93.4%.
As to `O=C1/C(=C/c2ccccc2[N+](=O)[O-])Cc2ccccc21`, the growth is -88.7% (active) and -87.5% (active).
Consider `COc1ccc(/C=C2/C(=O)N=C3N2NC(c2ccccc2)=CN3c2ccccc2)cc1`, for which the growth was 101%.
Next, `CCN(CC)CCCN1C(=O)c2c(c(C)c3c(oc4cc(OC)ccc43)c2C)C1=O`: 104%; `CC[C@]12CN3CCc4c([nH]c5ccccc45)[C@@](C(=O)OC)(c4cc5c(cc4OC)N(C)[C@H]4[C@@](O)(C(=O)OC)[C@H](OC(C)=O)[C@]6(CC)C=CCN7CC[C@]54[C@@H]76)CC(C3)[C@H]1O2` (stereo not given in full): -5.19% (active).
Next, `O=C(/C=C\c1ccc(Cl)c(Cl)c1)c1ccccc1`: 81% and 87.1%.

(Values after PubChem BioAssay (NCI).)
